A selection: hits, their analogues and other compounds. The true share with any hit is near 1.3%.
NCOA1 inh – human NCOA1 inhibition; inhibition, % at 3.6 µM; Q15788; actives 0.12% (n = 360,000); HEK293 GAL4-SRC1 luciferase reporter, luminescence;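 active = inhibition above the campaign mean plus 3 SD, with each screening campaign given its own cutoff, cut at about 60% in these data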
SRC3 inh – inhibitors of human steroid receptor coactivator 3 (SRC3); Q9Y6Q9; HEK293 GAL4-SRC3 luciferase reporter, luminescence; inhibition, % at 3.6 µM; actives 0.17% (n = 360,000);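 active = inhibition above a per-campaign cutoff, the mean of all compounds plus 3 SD, cut at about 60% in these data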;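 note: higher means less SRC3-driven luciferase light from the GAL4 reporter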
SRC2 inh – human SRC2 (NCOA2) inhibition; HEK293 GAL4-SRC2 luciferase reporter, luminescence; AID 651957; Q15596; actives 0.17% (n = 370,000); inhibition, % at 9 µM;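 active = inhibition above the mean inhibition of all tested compounds plus 3 SD, set per campaign, cut at about 52% in these data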
NR5A2 inv ag – inverse agonists of human LRH-1 (NR5A2). inhibition, % at 3.6 µM. HEK293T StAR-luciferase reporter, LRH-1 transfected, 24 h. O00482. actives 0.13% (n = 360,000);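 active = inhibition above the mean inhibition of all tested compounds plus 3 SD, cut at about 73% in these data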
Gli-Sufu antag – Gli-Sufu pathway antagonism | Sufu-KO-LIGHT fibroblasts, Gli luciferase reporter luminescence | inhibition, % at 5 µM | actives 0.74% (n = 340,000) | AID 588413;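 active = inhibition above about 55%, limit read from the data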
COUP-TFII inh – inhibitors of human COUP-TFII (NR2F2) | AID 686940 | HEK293T NGFI-A luciferase reporter, luminescence | actives 0.7% (n = 370,000) | inhibition, % at 8.6 µM | P24468;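 active = inhibition above a per-plate cutoff, mean inhibition of test wells between control levels plus 3 SD, cut at about 38% in these data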;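 note: cells cotransfected with COUP-TFII expression vector driving the NGFI-A reporter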
Target sequence (P24468 whole entry, looked up): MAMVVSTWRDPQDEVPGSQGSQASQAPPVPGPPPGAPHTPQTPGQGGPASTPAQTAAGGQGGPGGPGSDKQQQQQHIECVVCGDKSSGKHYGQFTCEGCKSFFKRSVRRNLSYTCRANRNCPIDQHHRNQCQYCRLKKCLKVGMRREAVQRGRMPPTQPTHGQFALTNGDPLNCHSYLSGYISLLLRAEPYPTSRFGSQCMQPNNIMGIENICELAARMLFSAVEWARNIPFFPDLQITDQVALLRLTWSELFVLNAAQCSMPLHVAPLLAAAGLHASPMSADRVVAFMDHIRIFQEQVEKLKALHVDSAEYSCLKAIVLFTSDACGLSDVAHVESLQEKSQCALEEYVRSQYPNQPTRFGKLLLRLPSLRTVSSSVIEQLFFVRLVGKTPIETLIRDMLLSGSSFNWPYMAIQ
Gal4-VP16 ctr – inhibits VP16 reporter, flagging COUP-TFII antagonist hits; actives 25% (n = 2,500); inhibition, % at 8.5 µM; HEK293 Gal4-VP16 luciferase reporter, luminescence; shares compounds with COUP-TFII inh; in the data active = inhibition above about 13%
NR2F2 inh conf – COUP-TFII (NR2F2) inhibition, confirmation assay. shares compounds with COUP-TFII inh. HEK293 NGFI-A luciferase reporter, luminescence. inhibition, % at 8.5 µM. actives 45% (n = 2,500). AID 687008;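 active = mean inhibition over three repeats above a set limit taken from the earlier primary screen, cut at about 38% in these data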
Each line names hits and unclear results; the compound was inactive in the other large screens (follow-up assays come after a bar, where shown).

Cc1cc(C)c(O)c(C(=O)CC2CC(=O)NC(=O)C2)c1	COUP-TFII inh 75.1 (no result: NCOA1 inh, SRC3 inh, NR5A2 inv ag, Gli-Sufu antag) | Gal4-VP16 ctr inactive | NR2F2 inh conf 51.3
CCN1C(=O)CS/C1=N\S(=O)(=O)c1ccc(Cl)cc1	none
Nc1ccc(Oc2ccccc2-c2ccccc2)cc1	SRC2 inh 83, COUP-TFII inh 78 | Gal4-VP16 ctr 77 | NR2F2 inh conf 73
C#CCN(C[C@@H]1[C@@H](OC(=O)NCc2ccccc2F)[C@@H](OC(=O)NCc2ccccc2F)Cn2c(=O)n(CCCCCC)c(=O)n21)S(=O)(=O)c1ccc(C)cc1	none (no result: Gli-Sufu antag)
C=CCCC1CN(Cc2ccc(OC)cc2)S(=O)(=O)c2c(cccc2Sc2ccc(OC)c(OC)c2)O1 (stereo not drawn)	none (no result: NCOA1 inh, SRC3 inh, NR5A2 inv ag, Gli-Sufu antag)
COc1cc(CN2CCN(c3ncc(Cc4ccccc4)cn3)CC2)cc(OC)c1	none (no result: NCOA1 inh, SRC3 inh, NR5A2 inv ag, Gli-Sufu antag)
COC(=O)c1cc2c(c3c4ccccc4n(S(=O)(=O)c4ccc(OC)cc4)c13)C(=O)N(Cc1ccccc1OC)C2	none (no result: NCOA1 inh, SRC3 inh, NR5A2 inv ag, Gli-Sufu antag)
O=C(NC1CCCC1)C(c1ccccc1)n1c(CSCCOc2ccccc2)nc2ccccc21 (stereo not drawn)	SRC2 inh 77.1, COUP-TFII inh 59.0 (no result: NCOA1 inh, SRC3 inh, Gli-Sufu antag) | Gal4-VP16 ctr 45.7 | NR2F2 inh conf 50.0
CC(=O)CSc1ccc(-c2nc3cc(C)c(C)cc3[nH]2)cn1	SRC2 inh 63.4, COUP-TFII inh 53.8 | Gal4-VP16 ctr inactive | NR2F2 inh conf inactive
COC(=O)c1ccc(S(=O)(=O)N2CCCN(Cc3cccc(Br)c3F)CC2)n1C	COUP-TFII inh 55 | Gal4-VP16 ctr inactive | NR2F2 inh conf inactive
CN(C)c1ccc(CNC(=O)C2Cc3c(-c4ccccc4Oc4ccccc4)ccnc3O2)cc1 (stereo not drawn)	none (no result: Gli-Sufu antag)
O=C(Nc1ccc2c(c1)OCO2)OC1CC2CC1[C@H]1CCCCN1[C@H]2Cc1ccccc1 (stereo partly drawn)	none (no result: NCOA1 inh, SRC3 inh, NR5A2 inv ag, Gli-Sufu antag)
O=c1cc[nH]c2ccc(Cl)cc12	none
COc1cc(OC)c2c(=O)c3c(C(=O)O)c(O)ccc3oc2c1	none (no result: NCOA1 inh, SRC3 inh, NR5A2 inv ag, Gli-Sufu antag)
Cc1ccc(NC(=O)Nc2nnc(-c3ccncc3)s2)cc1C	none
COc1ccc(-c2coc3c(C(=O)NCC4CCOCC4)cccc23)c(C)c1	COUP-TFII inh 42 (no result: Gli-Sufu antag) | Gal4-VP16 ctr inactive | NR2F2 inh conf inactive
CCN1CCCCC(NC(=O)c2ccc(F)cc2)C1=O (stereo not drawn)	none (no result: NCOA1 inh, SRC3 inh, NR5A2 inv ag, Gli-Sufu antag)
C=CCNC(=O)c1ccccc1NS(=O)(=O)c1ccc(SC)cc1	none
Cc1nn(C(C)(C)C)c(C)c1/C=N/OC(=O)Nc1ccc(Cl)cc1	NCOA1 inh 93.3, SRC3 inh 92.9, SRC2 inh 90.8, NR5A2 inv ag 93.7, Gli-Sufu antag 91.8, COUP-TFII inh 99.0 | Gal4-VP16 ctr 93.8 | NR2F2 inh conf 107.5
CCN(CC)S(=O)(=O)c1cc(C(=O)Nc2ccncc2)ccc1Cl	COUP-TFII inh 63.5 | Gal4-VP16 ctr inactive | NR2F2 inh conf inactive
CN(C)S(=O)(=O)c1ccc(C(=O)Nc2nc(-c3cccs3)cs2)cc1	COUP-TFII inh 54 | Gal4-VP16 ctr inactive | NR2F2 inh conf inactive
O=C(CNCc1ccccc1[N+](=O)[O-])N1CCC2(CC1)OCCO2	none (no result: NCOA1 inh, SRC3 inh, NR5A2 inv ag, Gli-Sufu antag)
CC1CCN(c2ccc(-c3cccc(NC(=O)C(F)(F)F)c3)nn2)CC1	COUP-TFII inh 41 | Gal4-VP16 ctr inactive | NR2F2 inh conf inactive
Cn1nc(C(C)(C)C)cc1C(=O)N1CCCCC1c1cc(C(=O)NCc2ccccc2)no1 (stereo not drawn)	none (no result: Gli-Sufu antag)
COc1ccc(-n2c(-c3ccc(Br)cc3)c[n+]3c2CCc2ccccc2-3)cc1	Gli-Sufu antag 86, COUP-TFII inh 38 | Gal4-VP16 ctr 21 | NR2F2 inh conf inactive
C=CCn1c(SCC(=O)Nc2sccc2C(N)=O)nc2sc(CC)cc2c1=O	COUP-TFII inh 42 | Gal4-VP16 ctr inactive | NR2F2 inh conf inactive
O=C(NCc1ccccc1Cl)c1ccc2nc([C@@H]3O[C@H](CO)[C@H](O)[C@H](O)[C@H]3O)[nH]c2c1	none (no result: SRC2 inh, Gli-Sufu antag, COUP-TFII inh)
CCOC(=O)C1CCN(C(=O)C(C)N(c2ccc(Oc3ccccc3)cc2)S(C)(=O)=O)CC1 (stereo not drawn)	COUP-TFII inh 45.4 | Gal4-VP16 ctr inactive | NR2F2 inh conf inactive
O=C(CN1CCN(Cc2ccc(Cl)cc2)C1=O)NCCCN1CCN(c2ccc(F)cc2)CC1	COUP-TFII inh 56.3 | Gal4-VP16 ctr inactive | NR2F2 inh conf inactive
O=C(Nc1ccc(Cc2ccncc2)cc1)C1CCC(N2C(=O)C3C4C=CC(C4)C3C2=O)CC1 (stereo not drawn)	COUP-TFII inh 38.1 | Gal4-VP16 ctr inactive | NR2F2 inh conf inactive
CC(C)Oc1cccc(C(=O)C2CCCN(Cc3cnn(C(C)C)c3)C2)c1 (stereo not drawn)	none
O=C1/C(=C\c2ccccc2)CN(C(=O)CCN2CCCCC2)C/C1=C/c1ccccc1	NR5A2 inv ag 74.1, COUP-TFII inh 63.0 | Gal4-VP16 ctr 64.0 | NR2F2 inh conf 63.1
NC(=O)c1cc([N+](=O)[O-])ccc1NCc1cccc(N)c1	none
CC(NC(=O)c1cc(COc2ccccc2)on1)c1nccs1 (stereo not drawn)	none
CC(C)C(NC(=O)Cc1ccccc1)C(=O)N1CCN(c2cccc(Cl)c2)CC1 (stereo not drawn)	COUP-TFII inh 65 | Gal4-VP16 ctr inactive | NR2F2 inh conf inactive
Cc1ccc(NC(=O)c2ccccc2NS(=O)(=O)c2ccc(F)cc2)cc1S(=O)(=O)N1CCCCC1	COUP-TFII inh 37.6 | Gal4-VP16 ctr inactive | NR2F2 inh conf inactive
Cc1ccc(S(=O)(=O)N2CCN(C(=O)c3c(C)nn(-c4ccccc4)c3Cl)CC2)cc1	none
COc1cccc2c(=O)cc(C)n(CC(=O)Nc3cccc(C)c3)c12	COUP-TFII inh 46.6 | Gal4-VP16 ctr inactive | NR2F2 inh conf inactive
Cc1ccc(CCNC(=O)CCS(=O)(=O)Cc2ccc(C)cc2)cc1	none
CC1(C(=O)Nc2cccc(C#N)c2)CCN1C(=O)Cc1ccc(-c2ccccc2)cc1 (stereo not drawn)	COUP-TFII inh 52 (no result: Gli-Sufu antag) | Gal4-VP16 ctr inactive | NR2F2 inh conf inactive
COc1cccc(CNc2ncnc3ccc(-c4c(C)noc4C)cc23)c1	none
Cc1cc(-c2ccc(C)c(S(=O)(=O)NCCCN3CCN(c4ccccc4)CC3)c2)on1	COUP-TFII inh 62 | Gal4-VP16 ctr inactive | NR2F2 inh conf inactive
Cc1[nH]c(C(=O)N/N=C/c2ccc(C(=O)O)cc2)c(C)c1C(=O)N/N=C/c1ccc(C(=O)O)cc1	none
O=C1/C(=C\c2ccc(Cl)c(Cl)c2)CN(C(=O)CCN2CCOCC2)C/C1=C/c1ccc(Cl)c(Cl)c1	COUP-TFII inh 85.1 | Gal4-VP16 ctr 91.9 | NR2F2 inh conf 106.3
